# Data: ChEMBL document CHEMBL3988442, “University of Dundee, Small-Polar-MMV Screening Library” (2021)
# The whole screen tested about 48,000 compounds, of which about 13,000 (27%) showed an effect of 50% or more. The list shows a part of the results.
# System: Wolbachia pipientis
# Test: Anti-Wolbachia Cell-Based Screen
# Type: functional
# Design: scale not given: in the data most compounds retested in dose-response had high values
# Conditions: 5 µM
row,Structure (SMILES),Percent Effect
1,Cc1ccc2nc(NCCN3CCOCC3)n(C)c(=O)c2c1,2.729%
2,O=C1CCC2(CCN(Cc3cc(F)cc(F)c3)CC2)CN1CCO,-11.07%
3,CCOCC1CN(C)Cc2cnn(CC3CCCC3)c21.O=C(O)C(F)(F)F.O=C(O)C(F)(F)F (stereo unspecified),4.173%
4,Cc1ncsc1C(=O)N1CCCC(c2cc(C(F)F)n3ncnc3n2)C1 (stereo unspecified),110.2%
5,CN(C)CC(C)(C)CN1CCC(c2ccnc(-c3cccc(O)c3)c2)C1 (stereo unspecified),-7.648%
6,CCCNC(=O)NCc1nc(C)c(C)o1,-5.382%
7,NC(=O)C1CCCN1Cc1ccccc1NC(=O)Cc1cccs1 (stereo unspecified),-13.98%
8,CN(C)[C@@H]1CCN(S(C)(=O)=O)[C@H]1Cc1ccccc1,99.96%
9,COC(=O)CCC(=O)Nc1ccc(Br)c(C)n1,-4.996%
10,COC(=O)c1ccoc1CN(C)Cc1ccccc1,118.1%
11,O=C(CN1CCS(=O)(=O)CC1)Nc1ccc(N2CCCC2)nc1,0.8889%
12,CN1CCCC(CCC(=O)N2CCc3onc(C(=O)N(C)C)c3C2)C1 (stereo unspecified),14.32%
13,N#CC1(C(=O)N2CCN(c3nccs3)CC2)CCCCC1,-10.71%
14,COc1cc(C(=O)NCCc2ccc(Cl)cc2)on1,-4.303%
15,Cc1cccc(C(=O)N2C[C@@H]3[C@H](CC(=O)N4CCCC4)[C@@H]3C2)n1,-9.844%
16,N#Cc1cccc(CN2Cc3nccn3CC(COCC3CC3)C2)c1.O=C(O)C(F)(F)F (stereo unspecified),104.1%
17,O=C(C[C@H]1[C@H]2CN(C(=O)c3cccnc3)C[C@@H]12)Nc1cccnc1,-0.113%
18,CCCc1nc(C(=O)N2CCN(C(=O)OC)CC2)cs1,-2.631%
19,O=C(C1CCOCC1)N1CCC2(CC1)CC(Oc1ccccc1)CO2 (stereo unspecified),2.022%
20,NC(=O)C1CCN(CCc2ccc(NCc3ccsc3)cc2)CC1,-14.27%
21,Cc1ncc2c(c1CNC(=O)C1(c3ccc(F)cc3)CC1)CCNC2,13.15%
22,CC(C)c1n[nH]c(C2CN(Cc3ccno3)CCO2)n1 (stereo unspecified),2.718%
23,Cc1ccc(C(=O)NCCNS(C)(=O)=O)c(=O)[nH]1,2.203%
24,CN(C)C(=O)N1CCC2(CC1)CN(CC1CC1)CC21CCNC1=O.O=C(O)C(F)(F)F (stereo unspecified),-46.87%
25,CN(C)C(=O)N1CCN(C(=O)CCc2ccccc2)[C@H]2CS(=O)(=O)C[C@H]21,-4.375%
26,COc1ccc(C(=O)N(C)Cc2cccc(C#N)c2)c(OC)c1OC,5.74%

row,Structure (SMILES),Percent Effect
1,COC(=O)c1sc2nc3c(c(C(F)(F)F)c2c1N)CN(C(C)=O)CC3,5.653%
2,CCc1nccn1C1CCCN(C(=O)c2ccc(C(N)=O)cn2)C1 (stereo unspecified),6.395%
3,CC(=O)N1[C@@H](C(=O)NCC2CC2)C[C@@H]2CN(Cc3nccs3)C[C@@H]21.O=C(O)C(F)(F)F,88.62%
4,O=C(NC1CC1)c1ccnc(N2CCOC(c3ccc(Cl)cc3)C2)c1 (stereo unspecified),-21.25%
5,CCC(=O)Nc1cc(Cl)ccc1C(=O)N(C)Cc1noc(CC)n1,-2.438%
6,O[C@H]1CN(Cc2ccnc(N3CCCC3)n2)CC[C@@]12CCCO2,120.1%
7,c1cc(C2CCN(c3cnccn3)CC2)ccn1,108.9%
8,Clc1ccc2nc(N3CCC(NCCCC4CCOC4)CC3)sc2c1 (stereo unspecified),5.411%
9,CN1C[C@@H]2CN(C(=O)NCc3cccc(F)c3)CCC[C@]2(C(=O)O)C1.O=C(O)C(F)(F)F,-0.5828%
10,CN(Cc1cc2n(n1)CCCNC2)Cc1cc(-c2ccncc2)no1,4.022%
11,CNC(=O)c1cn2cc(-c3ccc(F)cc3)n(CC=C(C)C)c(=O)c2n1,0.6659%
12,CCN1C(=O)CC(c2cnn(C)c2)C12CCN(C(=O)c1ccc[nH]1)CC2 (stereo unspecified),13.05%
13,Cc1nc(C2CCCN(C(=O)CN3CCCC3=O)C2)sc1C (stereo unspecified),-7.822%
14,COCC1CC2(CCN(CC3CC3)CC2)CN1c1ncccn1.O=C(O)C(F)(F)F.O=C(O)C(F)(F)F (stereo unspecified),9.926%
15,COc1ccc(N2CCC(N(C)C(C)C(=O)N(C)C)CC2)cc1 (stereo unspecified),7.179%
16,COc1cccc(COCC(=O)N2CCCC(c3nncn3C)C2)c1 (stereo unspecified),-0.5429%
17,CS(=O)(=O)N1CCC2(CC1)CC(CC(=O)NC1CC1)c1ccccc12 (stereo unspecified),17.75%
18,COCCCNC(=O)CN(C)C(C)c1nc(C)no1 (stereo unspecified),131.6%
19,Cc1ccc(=O)n(CC2(O)CCN(Cc3cnc(C)nc3)CC2)n1,-9.776%
20,Cn1cc(C(=O)N[C@@H]2CN(CC3CCOCC3)[C@@H]3CCCO[C@@H]32)cn1.O=C(O)C(F)(F)F,-2.907%
21,CN(C)Cc1ccnc(C2CCCN2Cc2cccc(F)c2F)n1 (stereo unspecified),111%
22,Cc1cnn(CCNC(C)c2nnc(-c3ccccc3)o2)c1 (stereo unspecified),-3.26%
23,OC(COCc1cccs1)CN1CCC(c2ccn[nH]2)CC1 (stereo unspecified),-8.119%
24,Cn1cc(C2CC3(CCN(C(=O)c4cccs4)CC3)NC2=O)cn1 (stereo unspecified),3.208%
25,Cc1nc(CN(C)C2CCN(Cc3ccno3)C2)no1 (stereo unspecified),0.1776%
26,Cc1nccn1-c1ccc(=O)n(CCNC(=O)c2ccccn2)n1,116.7%

row,Structure (SMILES),Percent Effect
1,O=C(CC1CCCC1)N1C[C@@H]2CN(Cc3ccoc3)CCO[C@@H]2C1,-9.792%
2,CC(C)c1ncc2c(n1)CN(Cc1nc(-c3ccco3)no1)CC2,103.4%
3,O=C(O)C(F)(F)F.O=C1NCC[C@]12CN(Cc1nccs1)C[C@H]2c1ccccc1,-4.824%
4,c1cnn(CC2CN(CCc3ccncc3)CCO2)c1 (stereo unspecified),0.6004%
5,CC(C)c1nn(C)c(N(C)C)c1CNC1CCC(O)CC1 (stereo unspecified),13.16%
6,CN(C)c1ncccc1C(=O)N1CCN(C2=NCC(C)(C)S2)CC1,-14.23%
7,Cc1cnc(C(=O)N2CCNCC2C(=O)NCc2ccncc2)cn1 (stereo unspecified),-22.4%
8,Clc1ccccc1Cn1cc(CNC2CCc3ncnn3C2)cn1 (stereo unspecified),121.3%
9,Cc1cccc(C2CCCN(S(=O)(=O)c3cccnc3)C2)n1 (stereo unspecified),131.9%
10,CC(C(=O)Nc1ccc(C#N)cc1)N1CCc2ccccc21 (stereo unspecified),-0.338%
11,Cc1cccc2sc(NC(=O)CN3CCCC(O)(CO)C3)nc12 (stereo unspecified),-1.543%
12,CC(C)N1CCO[C@H]2CN(C(=O)c3ccc(N(C)C)cc3)C[C@H]21,-8.625%
13,O=C(O)c1ccc(-c2cscn2)cc1,-4.979%
14,O=C(NCC(O)c1ccc(F)c(F)c1)c1ccccc1F (stereo unspecified),-40.57%
15,NC[C@H]1CC[C@H](C(NC(=O)c2cccc(F)c2)c2ccccn2)CC1 (stereo partly specified),1.736%
16,O=C(O)C(F)(F)F.c1csc(CN2C[C@H](OCC3CC3)[C@H]3COC[C@H]32)n1,114.6%
17,COC(=O)NCc1ccc(NC(=O)CC2=CCCCC2)cc1,-4.854%
18,O=C(Nc1cc(C(F)(F)F)c[nH]c1=O)C1CCCNC1 (stereo unspecified),107.9%
19,CN1CCO[C@@H]2CN(C(=O)NCc3ccccc3)CC[C@@H]2C1.O=C(O)C(F)(F)F,100.3%
20,CCc1ccc2nc(C)cc(C(=O)NC[C@@H]3CCNC[C@H]3O)c2c1,-0.4588%
21,O=S1(=O)COCCN1Cc1ccc(F)c(F)c1,115.2%
22,O=C(C1CCC1)N1CCOc2cccc(F)c21,-0.5451%
23,O=C(Cc1ccsc1)N1CCC2(CCCN(CC3CCOCC3)C2)C1 (stereo unspecified),-0.5355%
24,Cc1cc(C(=O)NC(C)c2nnn[nH]2)c2ccc(C)c(C)c2n1 (stereo unspecified),-4.141%
25,CN(Cc1nncn1C)C(=O)c1cc(COc2ccccc2)[nH]n1,-18.45%
26,CN(C)S(=O)(=O)c1ccc(CSCC(=O)NC(C)(C)C)o1,-7.197%

row,Structure (SMILES),Percent Effect
1,Cc1cnc(N2CCN3C[C@H](OCc4cccc(C)n4)C[C@H]3C2)nc1.O=C(O)C(F)(F)F.O=C(O)C(F)(F)F.O=C(O)C(F)(F)F,-4.424%
2,Cc1cnn(CC2CCCN2C(=O)c2n[nH]c(=O)c3ccccc23)c1 (stereo unspecified),115%
3,N#Cc1cccc(NC2CC(=O)N(Cc3cccc(F)c3)C2)n1 (stereo unspecified),7.096%
4,COCc1nccc(C2CCCN(Cc3cccc(C#N)c3)C2)n1 (stereo unspecified),-9.239%
5,Cc1cnn(C2CCCN(C(=O)CCc3ccncc3)C2)c1 (stereo unspecified),119.7%
6,CCC(Nc1nc(C)nc2onc(C)c12)c1cccs1 (stereo unspecified),84.62%
7,COc1ccc(N(C(=O)c2ccc(C)nc2)C(C)C)cc1F,-11.04%
8,CN(C)CC1CSCCCN1S(=O)(=O)Cc1ccc(C(F)(F)F)cc1 (stereo unspecified),-4.653%
9,CC(C1CCN(Cc2cnc(-c3cccs3)nc2)CC1)N(C)C (stereo unspecified),1.758%
10,O=c1cc(CN2CCCC2)nc2n1CCCN(CC1CC1)C2,112.4%
11,CC(=O)N1CCCC(c2nc(N(C)C)ncc2-c2ccccc2)C1 (stereo unspecified),94.88%
12,Cc1cc(Br)ccc1NCC(=O)Nc1cc(C(C)(C)C)no1,-8.877%
13,Cc1ccc(NC(=O)c2ccc(=O)n(CC(=O)NC3CCCC3)n2)cc1,106.4%
14,O=C(C1SCCc2sccc21)N1CCN(CCO)CC1 (stereo unspecified),1.361%
15,CCS(=O)(=O)N1CCCC2(CCCN2C(=O)c2cn(C)cn2)C1 (stereo unspecified),0.7731%
16,COCC(=O)N1C[C@H]2CC[C@@]3(N=C(c4ccccc4)NC3=O)[C@H]2C1,-3.823%
17,O=C(NC1(c2cccc(F)c2)CCOCC1)c1ccccn1,10.14%
18,CC(C)C(=O)N1CCC(C)(c2cc[nH]n2)CC1,145.9%
19,CCOCC(O)CN1CCN(C(=O)c2cc(C)ccc2OC)CC1 (stereo unspecified),91.25%
20,CC(C)N1Cc2cccc(NCC(=O)N(C)C3CCCCC3)c2C1,-12.78%
21,O=C(CN1CCC(c2ccnn2CCO)CC1)NCc1cccs1,-0.7289%
22,CCn1ccnc1CN1CCN(Cc2ccccn2)CC1C (stereo unspecified),-25.03%
23,CN(C)c1nc2c(c(N3CCC(O)CC3)n1)CN(CC(C)(C)C)CC2,3.405%
